Screening results: PubChem, National Center for Advancing Translational Sciences (NCATS)
ERK EGF block: EGF-driven ERK pathway inhibition; HEK293-V1b, EGF-stimulated phospho-ERK AlphaScreen; Potency, µM (series often up to 11.5 µM), usual class: inhibitors; 0.41% of 130,000 active; AID 1454; active means well fitted inhibition curve with a large enough effect; further: nearly all actives have a fitted effect of over 55% in size
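Phospho-ERK1/2 measured by AlphaScreen (SureFire) after 5 min 25 nM EGF stimulation of V1b-expressing HEK293 cells preincubated 30 min at 37C with titrated compounds; data scaled to DMSO and EGF controls, Hill-fitted AC50.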
A number is an active result; n = inactive. Only a selection was taken, and hits are over-represented in it overall.

SMILES	ERK EGF block
CC(C)[C@H](NC(=O)c1ccccc1)C(=O)OCc1nc2scc(-c3ccccc3)c2c(=O)[nH]1	35µM
COc1ccc(CCN2C(=O)CC(NC34CC5CC(CC(C5)C3)C4)C2=O)cc1OC (stereo not drawn)	n
CCOc1ccccc1/C=C/C(=O)c1ccc(Cl)cc1	n
COCc1ccc(CN2CCc3c([nH]c4ccccc34)C2C(C)(C)C)o1 (stereo not drawn)	n
O=S(=O)(c1ccccc1)N1CCC[C@@]2(CCN(Cc3cc(C(F)(F)F)cc(C(F)(F)F)c3)C2)C1	n
COc1ccc(-c2nc(-c3ccccc3)c(Nc3ccc4ccccc4c3)o2)cc1	n
N#Cc1cccc(NC(=O)N2CC[C@@]3(CCCN(C(=O)c4cc(C(F)(F)F)cc(C(F)(F)F)c4)C3)C2)c1	n
CCc1cccc(C)c1NC(=S)NCC1CCN(c2ccc(OC)cc2)C1 (stereo not drawn)	10µM
O=C(c1cccc(F)c1)N1CCC2(CC1)CN(c1ccccn1)C2	n
CC(Sc1cccc[n+]1[O-])C(=O)Nc1ccc([N+](=O)[O-])cc1Cl (stereo not drawn)	n
COc1ccc(CNc2ncnc3cc(OC)c(OC)cc23)cc1OC	n
COc1ccccc1-c1cc(=O)c2cc(O)ccc2o1	n
CC(C)Nc1oc(-c2ccccc2)nc1-c1cccc2ccccc12	n
Cc1csc2c(N3CCN(C(=O)NC(C)(C)C)CC3)ncnc12	n
C(=N\Nc1nc2ccccc2[nH]1)/c1ccccn1	n
CCN(CC)c1ccc(/C=N/N2CCN(Cc3ccccc3Cl)CC2)c(O)c1	16µM
COc1cccc([C@@H]2Oc3ccc(OC)cc3C[C@H]2O)c1	n
Cc1ccc(NC(=O)CC(=O)c2ccc([N+](=O)[O-])cc2)cc1S(=O)(=O)Nc1cccc(Cl)c1	n
CN1CCC/C1=C/C=C1\SC(=S)NC1=O	n
CCCCCC1=C2CNC(C)(C(=O)OC)C=C2C(C)C1=O (stereo not drawn)	n
CC1CC1C(=O)OCC(=O)Nc1ccccc1Oc1ccccc1 (stereo not drawn)	n
COc1ccc(-c2csc3ncnc(Nc4ccc(O)cc4)c23)cc1	28µM
COC(=O)c1ccc(C(/C=C/[C@@H](C)C(=O)NCc2ccccc2)NC(=O)OCc2ccccc2)cc1 (stereo partly drawn)	n
N#Cc1ccc(CN2CC[C@@]3(CCCN(C(=O)c4ccco4)C3)C2)cc1	n
O=C(O)c1ccc(/C=N/N2CCN(Cc3cccc4ccccc34)CC2)cc1	n
SMILES	ERK EGF block
CC[C@H](C)[C@@H](NC(=O)O[C@H]1C(=O)c2cc(OC)ccc2O[C@@H]1c1ccc(OC)c(Br)c1)C(=O)OC	n
CCc1c2c(nc3cccc(C(C)C)c13)-c1cccc(=O)n1C2	n
O=[N+]([O-])c1ccc(COc2ccc(-c3[nH]ncc3-c3ccc(Cl)cc3)c(O)c2)cc1	n
Cc1cccc(NC(=O)c2ccc(OC3CSC3)cc2)c1	n
CCCCCCCCCCCCCCCC(=O)NCC(COP(=O)([O-])OCC[N+](C)(C)C)OCC (stereo not drawn)	25µM
Cc1csc2c(N3CCN(C(=O)c4ccc(C(C)(C)C)cc4)CC3)ncnc12	28µM
O=C(c1ccco1)N1CCC2(CC1)CN(C(c1ccccc1)c1ccccc1)C2	n
COc1ccc(N2CCN(C(=O)Nc3ccccc3Cl)CC2)cc1	n
COc1ccc(CCNc2ncnc3sccc23)cc1OC	n
C=C[C@@H](C)[C@](C)(O)c1ccccc1	n
C=CC(C1=CC(=O)C(OC)=CC1=O)c1ccccc1 (stereo not drawn)	n
COc1ccc(N2CCC(CNC(=S)Nc3cc(C)cc(C)c3)C2)cc1 (stereo not drawn)	14µM
CCCn1c(C)nc2c(NCc3ccccc3)nc(C)nc21	n
C/C=C(/C)C(=O)OC1C(OC(C)=O)[C@@]2(CO)C(O)C[C@@]3(C)C(=CCC4[C@@]5(C)CCC(OC6OC(C(=O)O)[C@@H](O[C@@H]7OC(CO)C(O)C(O)C7O)C(O)[C@H]6O[C@@H]6OC(CO)C(O)C(O)C6O)[C@](C)(CO)C5CC[C@@]43C)C2CC1(C)C (stereo partly drawn)	n
CCCCN1CCC[C@@H]1CNC(=O)c1cc(C#N)c2ccccc2c1OC	n
CC(C)(C)Nc1oc(-c2ccccc2)nc1-c1ccccc1	n
C=C(CC1([C@@H](NP(=O)(c2ccccc2)c2ccccc2)[C@H]2C[C@@H]2CCN(C(=O)OCC)S(=O)(=O)c2ccc(C)cc2)CC1)c1ccccc1	n
COc1ccc(-c2nc(-c3cccc([N+](=O)[O-])c3O)cc(=O)o2)cc1OC	n
CC(C)Oc1ccc2c(=O)c(-c3ccccc3)coc2c1	18µM
COc1cccc(-c2ccc3ncnc(NCc4ccccc4OC)c3c2)c1	n
CC1(C)CC[C@]2(C(=O)O)CC[C@]3(C)C(=CCC4[C@@]5(C)CC[C@H](O)C(C)(C)[C@@H]5CC[C@]43C)C2C1 (stereo partly drawn)	n
COc1ccc(C(CCN2CCCCC2)c2c(O)cc(OC)cc2OC)cc1 (stereo not drawn)	n
Nc1c(S(=O)(=O)O)cc(Nc2ccc(Nc3nc(Cl)nc(Nc4ccc(S(=O)(=O)O)cc4)n3)c(S(=O)(=O)O)c2)c2c1C(=O)c1ccccc1C2=O	25µM
O=C(O)c1cccc(Nc2nc(-c3cccnc3)nc3ccccc23)c1	n
C=C(C(C)=O)C(O)c1cccc(OC)c1 (stereo not drawn)	n
SMILES	ERK EGF block
Cc1c(Cl)cccc1NC(=S)N=Nc1c(O)n(CN2CCOCC2)c2ccccc12	n
C=C1C(=O)OC2C[C@@]3(C)CCCC(C)C3=CC12 (stereo partly drawn)	n
C1CCN2CC3CC(CN4CCCC[C@@H]34)C2C1 (stereo partly drawn)	n
COc1ccccc1-c1ccc2ncnc(NCc3cccnc3)c2c1	n
Cc1c(C)n(CC(O)CNCCO)c2ccccc12 (stereo not drawn)	n
CN(C)c1ncc2nc(-c3ccc(F)cc3)c(=O)n(CCC#N)c2n1	n
CCn1cc(CNC(=O)c2cc(-c3cc(OC)ccc3OC)nc3ccccc23)c(C)n1	n
Cc1ccc2c(c1)c(C)c(C)n2CC(O)CN1CCOCC1 (stereo not drawn)	n
NNC(=S)Nc1ccc(Cl)cc1	n
COc1ccc(-n2ncc3c(N4CCN(Cc5ccccc5)CC4)ncnc32)cc1	32µM
Cc1cccc(CNc2nc(-c3ccc(C(=O)N(C)C)cc3)nc3ccccc23)c1	n
C=C(C(C)=O)C(O)/C=C/c1ccco1 (stereo not drawn)	n
O=C1CC(c2ccc(Br)cc2)NC(c2ccc(Br)cc2)C1c1ccccc1 (stereo not drawn)	n
COc1ccc(-n2ncc3c(N4CCC(C(N)=O)CC4)ncnc32)cc1	n
O=[N+]([O-])c1ccc(Sc2cccc[n+]2[O-])c2nonc12	25µM
COc1cc(OC)c2c(=O)c(-c3ccccc3)coc2c1	n
COc1ccc(S(=O)(=O)N2CCOCC2)cc1Br	n
O=C(CSc1cccc[n+]1[O-])Nc1ccc(C(F)(F)F)cc1[N+](=O)[O-]	n
COc1cccc(CNc2nc(-c3cccnc3)nc3ccccc23)c1	n
CC(C)(C)c1cc(Br)c(O)c(N=Nc2ccc(S(=O)(=O)N3CCOCC3)cc2)c1	25µM
Cc1ccc2ncnc(Nc3ccccc3)c2c1	3.5µM
O=C(O)CCn1cc(/C=N/O)c(-c2cccc([N+](=O)[O-])c2)n1	n
CN(C)c1ccc(N=C/C=C2/N(C)c3ccccc3C2(C)C)cc1	14µM
Cc1ccc(C(=O)NCCSCc2ccccc2)cc1[N+](=O)[O-]	n
CC1(C)CC(N(Cc2ccc(F)cc2)C(=O)c2ccc(F)cc2)CCO1 (stereo not drawn)	n
SMILES	ERK EGF block
COc1ccc(N2CCC(CNC(=S)Nc3cc(C)ccc3C)C2)cc1 (stereo not drawn)	14µM
COc1ccc(-c2cn[nH]c2-c2ccc(OCc3ccccc3)cc2O)cc1	22µM
CC(C)CN1CCC(=O)N([C@H](CSc2ccc(Br)cc2)c2ccccc2)CC1	n
CCCCCC(=O)/C=C/[C@H]1[C@H](O)CC(=O)[C@@H]1C/C=C\CCCC(=O)O	n
Cn1c(=O)c(-c2cc(F)cc(F)c2)nc2cnc(Oc3ccccc3)nc21	n
C(=N\Nc1nc2ccccc2[nH]1)/c1cccc2nccnc12	n
CN1/C(=C\C=C2/SC(=S)NC2=O)C(C)(C)c2ccccc21	25µM
C[C@@]1(C(=O)O)NCCc2cc(O)c(O)cc21	n
